In ChEMBL document CHEMBL3988442, “University of Dundee, Small-Polar-MMV Screening Library” (2021):
For some of these results: Measured potencies and affinities stand elsewhere.

What was measured:
Design in all cases: scale not given: direction of the effect not stated beside the values
[1] = target: Protein translocase subunit SecA (Escherichia coli (strain K12)) (UniProt P10408); assay: Assay to Identify E. coli SecA ATPase Inhibitors; type: functional; conditions: 30 µM
[2] = target: T1, Ubiquitin-activating enzyme e1, putative (Leishmania donovani (strain BPK282A1)) (UniProt E9BSI1); assay: Leishmania donovani Ubiquitin Activating Enzyme (LdE1); type: functional; conditions: 30 µM
T1 sequence (whole entry): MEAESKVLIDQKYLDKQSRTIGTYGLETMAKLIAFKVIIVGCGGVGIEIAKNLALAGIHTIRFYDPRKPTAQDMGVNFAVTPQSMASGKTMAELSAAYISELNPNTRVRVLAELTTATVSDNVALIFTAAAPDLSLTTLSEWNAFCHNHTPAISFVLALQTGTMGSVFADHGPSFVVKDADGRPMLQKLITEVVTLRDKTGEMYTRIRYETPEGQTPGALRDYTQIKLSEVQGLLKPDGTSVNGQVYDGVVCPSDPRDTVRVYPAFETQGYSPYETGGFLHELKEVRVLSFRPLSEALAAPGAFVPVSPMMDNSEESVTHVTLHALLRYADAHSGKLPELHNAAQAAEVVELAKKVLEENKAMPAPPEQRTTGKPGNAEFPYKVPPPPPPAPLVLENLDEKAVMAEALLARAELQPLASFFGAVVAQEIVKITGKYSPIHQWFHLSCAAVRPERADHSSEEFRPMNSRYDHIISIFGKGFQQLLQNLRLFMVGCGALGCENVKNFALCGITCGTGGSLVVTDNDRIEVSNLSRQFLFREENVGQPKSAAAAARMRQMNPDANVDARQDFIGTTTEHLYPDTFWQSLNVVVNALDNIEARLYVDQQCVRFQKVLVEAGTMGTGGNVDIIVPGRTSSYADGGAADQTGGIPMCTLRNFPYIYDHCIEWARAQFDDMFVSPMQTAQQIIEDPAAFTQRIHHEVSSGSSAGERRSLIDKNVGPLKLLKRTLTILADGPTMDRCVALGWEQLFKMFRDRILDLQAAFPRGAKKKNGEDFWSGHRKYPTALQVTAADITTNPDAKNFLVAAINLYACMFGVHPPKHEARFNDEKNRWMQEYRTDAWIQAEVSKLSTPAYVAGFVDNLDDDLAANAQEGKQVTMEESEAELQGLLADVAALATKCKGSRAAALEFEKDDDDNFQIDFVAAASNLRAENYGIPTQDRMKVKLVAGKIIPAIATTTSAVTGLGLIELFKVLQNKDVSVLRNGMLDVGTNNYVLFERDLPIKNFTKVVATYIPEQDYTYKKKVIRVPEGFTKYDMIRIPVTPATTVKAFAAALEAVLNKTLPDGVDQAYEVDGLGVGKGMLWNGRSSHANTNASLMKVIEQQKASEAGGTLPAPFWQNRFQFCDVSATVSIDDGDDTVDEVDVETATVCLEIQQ

[3] = target: AMP-activated protein kinase, AMPK (Homo sapiens) (UniProt P54646+O43741+P54619+Q9UGJ0+Q9Y478+Q13131+Q9UGI9); assay: AMP-dependent Kinase enzyme assay. An in vitro enzyme assay that detects ADP turnover that is directly proportional to AMPK activity. This uses naive AMPK that is activated during the assay with MK-8722; type: functional; conditions: 30 µM
[4] = target: Sialic acid-binding Ig-like lectin 9 (Homo sapiens) (UniProt Q9Y336); assay: Hs-Siglec9 ALPHAscreen SOP 20170721; conditions: 10 µM
Trypanosoma cruzi = assay: Trypanosoma cruzi phosphomannomutase and mannose-1-phosphate guanylyltransferase assay; type: functional; conditions: 10 µM
[5] = target: T2, Arginase-2, mitochondrial (Homo sapiens) (UniProt P78540); assay: in vitro enzyme assay to detect the production of urea directly proportional to the activity of Arginase II; type: functional; conditions: 33.3 µM; further: in the data most compounds retested in dose-response had high values
T2 sequence (whole entry): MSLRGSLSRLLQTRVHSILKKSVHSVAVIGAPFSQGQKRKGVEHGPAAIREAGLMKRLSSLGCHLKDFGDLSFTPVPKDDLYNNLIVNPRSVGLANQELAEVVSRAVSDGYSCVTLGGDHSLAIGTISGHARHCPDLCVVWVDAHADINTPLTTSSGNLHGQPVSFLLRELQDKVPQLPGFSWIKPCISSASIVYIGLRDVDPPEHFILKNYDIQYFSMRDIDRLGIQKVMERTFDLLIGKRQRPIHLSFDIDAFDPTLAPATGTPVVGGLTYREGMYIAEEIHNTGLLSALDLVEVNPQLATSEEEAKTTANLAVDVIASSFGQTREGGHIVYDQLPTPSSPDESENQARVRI

[6] = target: T3, Proteasome subunit beta (Trypanosoma cruzi) (UniProt O96673); assay: Trypanosoma cruzi proteasome chymotrypsin-like activity (TcProtChymo) assay.; further: in the data most compounds retested in dose-response had high values; type: functional; conditions: 9.37 µM
T3 sequence (whole entry): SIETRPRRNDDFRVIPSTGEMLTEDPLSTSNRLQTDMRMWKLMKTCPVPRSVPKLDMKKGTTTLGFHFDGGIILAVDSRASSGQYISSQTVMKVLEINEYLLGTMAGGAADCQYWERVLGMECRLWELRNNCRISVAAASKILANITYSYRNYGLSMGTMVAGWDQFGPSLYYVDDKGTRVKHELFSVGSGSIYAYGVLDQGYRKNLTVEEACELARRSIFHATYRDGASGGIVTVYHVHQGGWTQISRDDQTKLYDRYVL

Homo sapiens = species on record: Homo sapiens; assay: To identify inhibition of the IFN signalling (Jak-Stat) pathway via expression of an eGFP reporter gene under the control of an IFN-stimulated response element (ISRE) containing MxA promoter.; type: functional; conditions: 30 µM
[7] = target: T4, Tyrosyl-tRNA synthetase, putative (Trypanosoma cruzi (strain CL Brener)) (UniProt Q4DSP6); assay: Trypanosoma cruzi tyrosyl tRNA synthetase (TcYRS) _High Tyrosine SOP; type: functional; conditions: 30 µM; further: in the data most compounds retested in dose-response had high values
T4 sequence (whole entry): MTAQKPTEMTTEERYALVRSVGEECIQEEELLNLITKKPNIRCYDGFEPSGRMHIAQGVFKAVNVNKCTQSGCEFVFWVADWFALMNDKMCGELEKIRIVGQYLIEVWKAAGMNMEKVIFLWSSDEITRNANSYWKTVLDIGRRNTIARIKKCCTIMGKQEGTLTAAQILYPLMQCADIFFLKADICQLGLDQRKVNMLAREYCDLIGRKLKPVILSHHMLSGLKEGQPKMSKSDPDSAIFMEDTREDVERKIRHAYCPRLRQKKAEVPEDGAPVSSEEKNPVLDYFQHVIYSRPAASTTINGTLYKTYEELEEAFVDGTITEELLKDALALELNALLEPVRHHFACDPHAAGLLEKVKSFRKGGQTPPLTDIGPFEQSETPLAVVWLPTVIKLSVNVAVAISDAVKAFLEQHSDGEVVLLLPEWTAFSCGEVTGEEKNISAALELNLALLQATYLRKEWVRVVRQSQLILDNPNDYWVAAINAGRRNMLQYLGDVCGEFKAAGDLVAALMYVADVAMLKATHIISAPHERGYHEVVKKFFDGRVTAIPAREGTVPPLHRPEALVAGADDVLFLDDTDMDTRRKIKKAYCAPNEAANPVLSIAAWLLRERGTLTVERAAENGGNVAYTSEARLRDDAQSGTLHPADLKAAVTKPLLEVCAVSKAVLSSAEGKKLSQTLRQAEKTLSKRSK

[8] = target: T4, Tyrosyl-tRNA synthetase, putative (Trypanosoma cruzi (strain CL Brener)); assay: Trypanosoma cruzi tyrosyl tRNA synthetase (TcYRS) SOP; type: functional; conditions: 30 µM
[9] = target: Chromo domain-containing protein 1 (Saccharomyces cerevisiae (strain ATCC 204508 / S288c) (Baker's yeast)) (UniProt P32657); assay: ScCHD-1 Enzyme Inhibition Assay; type: functional; conditions: 30 µM; further: in the data most compounds retested in dose-response had high values
Chain of Chromo domain-containing protein 1 (Saccharomyces cerevisiae (strain ATCC 204508 / S288c) (Baker's yeast)) (P32657 whole entry, the tested form may be a part): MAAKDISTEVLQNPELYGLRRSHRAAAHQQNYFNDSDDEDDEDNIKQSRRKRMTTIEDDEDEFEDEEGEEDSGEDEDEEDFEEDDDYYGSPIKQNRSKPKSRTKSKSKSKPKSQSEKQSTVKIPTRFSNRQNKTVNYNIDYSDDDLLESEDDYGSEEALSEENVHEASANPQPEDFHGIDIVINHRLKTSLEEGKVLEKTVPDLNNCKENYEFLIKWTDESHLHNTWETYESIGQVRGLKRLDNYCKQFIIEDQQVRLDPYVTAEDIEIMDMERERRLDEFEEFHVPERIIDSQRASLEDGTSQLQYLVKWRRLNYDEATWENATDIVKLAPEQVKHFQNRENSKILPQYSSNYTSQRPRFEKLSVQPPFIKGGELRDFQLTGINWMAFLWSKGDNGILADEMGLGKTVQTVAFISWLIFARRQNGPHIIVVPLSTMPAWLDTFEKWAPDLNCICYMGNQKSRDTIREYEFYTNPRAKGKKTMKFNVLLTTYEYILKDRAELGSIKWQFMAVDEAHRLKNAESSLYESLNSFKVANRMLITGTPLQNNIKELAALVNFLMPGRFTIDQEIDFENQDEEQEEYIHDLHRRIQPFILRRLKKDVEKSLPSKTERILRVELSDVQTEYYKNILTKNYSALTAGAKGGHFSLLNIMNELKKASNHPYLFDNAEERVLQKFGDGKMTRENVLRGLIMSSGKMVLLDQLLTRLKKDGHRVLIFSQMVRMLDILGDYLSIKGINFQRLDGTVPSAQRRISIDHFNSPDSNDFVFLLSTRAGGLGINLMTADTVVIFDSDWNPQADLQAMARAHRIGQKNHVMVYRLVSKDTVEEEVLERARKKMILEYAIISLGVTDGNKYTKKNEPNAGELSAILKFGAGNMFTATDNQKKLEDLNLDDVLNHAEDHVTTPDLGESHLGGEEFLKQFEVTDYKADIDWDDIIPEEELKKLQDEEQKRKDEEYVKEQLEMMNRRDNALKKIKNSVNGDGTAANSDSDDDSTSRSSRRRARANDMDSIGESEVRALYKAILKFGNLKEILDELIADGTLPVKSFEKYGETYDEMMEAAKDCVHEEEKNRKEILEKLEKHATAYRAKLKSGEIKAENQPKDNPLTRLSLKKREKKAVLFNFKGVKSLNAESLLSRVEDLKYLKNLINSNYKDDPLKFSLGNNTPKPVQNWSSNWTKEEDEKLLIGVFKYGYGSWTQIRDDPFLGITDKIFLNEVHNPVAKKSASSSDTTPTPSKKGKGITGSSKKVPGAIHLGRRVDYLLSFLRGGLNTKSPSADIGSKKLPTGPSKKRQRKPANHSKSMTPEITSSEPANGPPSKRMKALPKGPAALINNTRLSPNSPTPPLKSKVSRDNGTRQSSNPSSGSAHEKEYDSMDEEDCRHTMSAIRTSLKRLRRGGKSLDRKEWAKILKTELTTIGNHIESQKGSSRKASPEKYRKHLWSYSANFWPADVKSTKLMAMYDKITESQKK

Chain of Protein translocase subunit SecA (Escherichia coli (strain K12)) (P10408 whole entry): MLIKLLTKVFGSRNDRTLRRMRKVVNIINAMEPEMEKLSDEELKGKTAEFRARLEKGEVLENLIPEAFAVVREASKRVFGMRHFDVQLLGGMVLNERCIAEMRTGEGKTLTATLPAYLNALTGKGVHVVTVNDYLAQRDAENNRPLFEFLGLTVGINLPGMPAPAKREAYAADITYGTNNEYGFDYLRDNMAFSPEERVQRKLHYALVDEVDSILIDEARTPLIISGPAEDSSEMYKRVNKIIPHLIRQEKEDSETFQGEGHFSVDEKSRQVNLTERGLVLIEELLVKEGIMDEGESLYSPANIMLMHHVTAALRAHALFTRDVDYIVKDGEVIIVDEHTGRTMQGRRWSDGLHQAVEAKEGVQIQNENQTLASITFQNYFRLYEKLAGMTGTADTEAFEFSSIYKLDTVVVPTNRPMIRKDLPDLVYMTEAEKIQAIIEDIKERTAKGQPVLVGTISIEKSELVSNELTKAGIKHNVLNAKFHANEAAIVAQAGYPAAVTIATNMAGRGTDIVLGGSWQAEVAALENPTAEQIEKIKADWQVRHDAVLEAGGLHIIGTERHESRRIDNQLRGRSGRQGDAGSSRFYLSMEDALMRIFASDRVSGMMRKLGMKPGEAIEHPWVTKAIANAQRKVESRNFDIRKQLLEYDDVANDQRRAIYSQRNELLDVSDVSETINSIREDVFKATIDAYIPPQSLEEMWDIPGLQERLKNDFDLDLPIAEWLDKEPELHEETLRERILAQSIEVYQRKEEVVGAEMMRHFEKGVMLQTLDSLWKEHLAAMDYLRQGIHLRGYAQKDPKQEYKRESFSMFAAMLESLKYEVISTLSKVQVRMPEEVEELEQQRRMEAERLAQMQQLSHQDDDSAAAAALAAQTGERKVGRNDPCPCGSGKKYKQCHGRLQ
Chain of Sialic acid-binding Ig-like lectin 9 (Homo sapiens) (Q9Y336 whole entry): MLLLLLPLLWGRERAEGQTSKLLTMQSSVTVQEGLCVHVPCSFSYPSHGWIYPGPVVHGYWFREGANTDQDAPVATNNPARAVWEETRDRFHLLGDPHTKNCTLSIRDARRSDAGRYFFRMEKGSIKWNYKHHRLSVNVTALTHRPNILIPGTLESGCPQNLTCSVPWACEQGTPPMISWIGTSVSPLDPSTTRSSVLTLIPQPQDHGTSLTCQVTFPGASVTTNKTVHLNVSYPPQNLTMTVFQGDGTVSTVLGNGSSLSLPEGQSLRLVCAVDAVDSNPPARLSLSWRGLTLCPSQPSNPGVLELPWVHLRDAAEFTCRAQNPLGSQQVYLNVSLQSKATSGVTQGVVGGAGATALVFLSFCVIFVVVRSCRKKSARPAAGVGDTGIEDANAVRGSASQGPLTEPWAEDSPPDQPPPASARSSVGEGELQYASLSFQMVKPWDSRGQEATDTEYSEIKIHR

O[C@]1(c2ccccn2)CC[C@@H]2CN(Cc3cccc4ncccc34)C[C@@H]21
Percent Effect [1]: -4.41%
Percent Effect [2]: 9.46%
Percent Effect [3]: 11.8%
Percent Effect [4]: -7.79%
Percent Effect (Trypanosoma cruzi): -1.38%
Percent Effect [5]: 0.696%
Percent Effect [6]: 21.4%
Percent Effect (Homo sapiens): 21.9%
Percent Effect [7]: 9.68%
Percent Effect [8]: 9.09%
Percent Effect [9]: -13.1%

Cc1cc(C)c(CNC(=O)NCC(O)COc2ccccc2)c(=O)[nH]1 (stereo not drawn)
Percent Effect [1]: -9.63%
Percent Effect [2]: 7.89%
Percent Effect [3]: 4.9%
Percent Effect [4]: 1.32%
Percent Effect (Trypanosoma cruzi): -0.84%
Percent Effect [5]: -0.719%
Percent Effect [6]: -1.1%
Percent Effect (Homo sapiens): 12%
Percent Effect [7]: 1.48%
Percent Effect [8]: -1.24%
Percent Effect [9]: -2.07%

CC(C)c1nc(CN(C)C2CCN(Cc3nc(C4CC4)no3)C2)no1 (stereo not drawn)
Percent Effect [1]: 4.92%
Percent Effect [2]: 11%
Percent Effect [3]: -9.72%
Percent Effect [4]: 4.44%
Percent Effect (Trypanosoma cruzi): -8.42%
Percent Effect [5]: 1.36%
Percent Effect [6]: 18.8%
Percent Effect (Homo sapiens): 22.3%
Percent Effect [7]: 3.23%
Percent Effect [8]: 10%
Percent Effect [9]: -6.06%

CC(C)CCn1[nH]c(CNc2ccccc2)nc1=O
Percent Effect [1]: -2.4%
Percent Effect [2]: 2.63%
Percent Effect [3]: 4.53%
Percent Effect [4]: 4.24%
Percent Effect (Trypanosoma cruzi): -9.06%
Percent Effect [5]: 2.37%
Percent Effect [6]: 16.2%
Percent Effect (Homo sapiens): 2.77%
Percent Effect [7]: 2.13%
Percent Effect [8]: 2.6%
Percent Effect [9]: 4.81%

CC(=O)Nc1cc(C(=O)N2CCOCC2c2ccc(C)o2)ccc1F (stereo not drawn)
Percent Effect [1]: -3.55%
Percent Effect [2]: 2.67%
Percent Effect [3]: -3.55%
Percent Effect [4]: -1.06%
Percent Effect (Trypanosoma cruzi): -2.43%
Percent Effect [5]: -1.04%
Percent Effect [6]: 4.18%
Percent Effect (Homo sapiens): -20.8%
Percent Effect [7]: 0.546%
Percent Effect [8]: 3.7%
Percent Effect [9]: 1.78%

Cc1ccc(-c2nnc(CN3CCOC(Cn4cccn4)C3)o2)cc1 (stereo not drawn)
Percent Effect [1]: -4.11%
Percent Effect [2]: 10.1%
Percent Effect [3]: -1.13%
Percent Effect [4]: 4.66%
Percent Effect (Trypanosoma cruzi): 0.661%
Percent Effect [5]: 3.42%
Percent Effect [6]: 7.45%
Percent Effect (Homo sapiens): 4.27%
Percent Effect [7]: 2.46%
Percent Effect [8]: 11.4%
Percent Effect [9]: -5.6%

Cc1noc(C)c1-c1cnc(CC2CCN(C(=O)c3cc[nH]n3)C2)cn1 (stereo not drawn)
Percent Effect [1]: -0.461%
Percent Effect [2]: 9.46%
Percent Effect [3]: 11.7%
Percent Effect [4]: -4.31%
Percent Effect (Trypanosoma cruzi): -2.37%
Percent Effect [5]: -2.09%
Percent Effect [6]: 7.02%
Percent Effect (Homo sapiens): 3.9%
Percent Effect [7]: 8.6%
Percent Effect [8]: 14.3%
Percent Effect [9]: -9.57%

Cc1ccc(-n2nnc(C(=O)NS(C)(=O)=O)c2C2CC2)cc1
Percent Effect [1]: -1.84%
Percent Effect [2]: 0%
Percent Effect [3]: -7.9%
Percent Effect [4]: 0.772%
Percent Effect (Trypanosoma cruzi): 7.52%
Percent Effect [5]: -1.66%
Percent Effect [6]: -0.179%
Percent Effect (Homo sapiens): 12.9%
Percent Effect [7]: 2.97%
Percent Effect [8]: 13.4%
Percent Effect [9]: 3.65%
